The results in this text go back to PubChem BioAssay AID1794835 (Parasite Biology Lab, Institute for Biomedicine and …, 2023).

Among all 2,500 compounds or so, about 45 (2%) were called active. Cut-off read from the data, not from the text of the source: active = inhibition mostly above about 45% (no sharp cut-off); inactive = mostly below about 37%. What follows is part of a selection rich in actives, with near analogues and random picks from the rest.

The assay in a line: anti-Giardia activity of synthetic compounds – Compounds Australia Scaffold Library subset, 24/48 h, primary screen (AID 1794835).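 For inhibition: 0% = parasite counts in DMSO vehicle wells.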 As to conditions: Giardia lamblia BRIS/91/HEPU/1279 trophozoite counts, imaging, at 10 µM.
[1] abbreviates: measured here: growth inhibition at 24 h, stronger effect = higher value.

Turning to `Cc1ccc(CNC(=O)N2CCN(C3=CC4=NCC(C)N4C=N3)CC2)cc1` (stereo unspecified), the inhibition reads like this: (stronger effect = higher value) 11.9% (inactive); under setting [1], 18.7%.
As to `Cc1ccc2c(c1)NC(c1ccc(C)o1)=NC(c1cccs1)=N2`, the inhibition was 54.6% (active) (stronger effect = higher value) and 15.2% under setting [1].
In the case of `Fc1ccc(C2=Nc3ccc(Cl)cc3NC(c3cccs3)=N2)cc1`, the outcome was inactive. Under setting [1], this compound registered an inhibition of 23%.
In the case of `CCn1c(C2CCN(C(=O)c3ccc(Br)cc3)C2)nc2cccnc21` (stereo unspecified), the inhibition entry is “inactive”.
On the same count and under the same terms, the same measure for `CCCn1c(=O)c(C)nc2cc(-c3noc(-c4cccc(NC(=O)c5ccco5)c4)n3)ccc21`: “inactive”; for `COc1cc(OC)c(N2CC(C(=O)N3CCc4sccc4C3)CC2=O)cc1Cl` (stereo unspecified): “inactive”; for `C1CCC(Sc2nnc(N3CCOCC3)s2)C1`: “inactive”.
Consider `O=[N+]([O-])c1cc(F)ccc1Sc1nnc(N2CCOCC2)s1`, for which the inhibition is, setting by setting: (stronger effect = higher value) 60.8% (active); under setting [1], 30.9%.
The corresponding values for `O=[N+]([O-])c1ccccc1Sc1nnnn1C1CCOCC1` are 8.6% (inactive) and 6.15%.
As for `CCCC(=O)Nc1ccc2nc(N3CCCC3)cc(C(=O)O)c2c1`, the inhibition entry was “inactive”.
Consider `COc1ccc(CN2CCN(C(=O)c3c(C)oc4c3C3=NCCN3C=N4)CC2)c(OC)c1OC`, for which the inhibition runs as follows: (stronger effect = higher value) 7.4% (inactive); under setting [1], 3%.
The corresponding values for `Cc1ccccc1C(=O)Nc1cnc(N2CCNCC2)c(C(=O)N(C)Cc2ccccc2)c1` are 15.2% (inactive) and 10.2%.
For the compound `CCC(=O)N1CCC(Oc2ccc(C(=O)N3CCOCC3)cn2)CC1`, the inhibition entry was “inactive”.
As for `Cc1nnc2n1CCN(C(=O)c1cc(Br)c[nH]1)C2`, the inhibition result was “inactive”.
As to `COc1cc(N2CCn3c(nc4cc(Cl)ccc43)C2)ccc1NC(=O)COc1ccccc1`, the inhibition entry is “inactive”.
As to `COc1c(C)cnc(Cn2cnc([N+](=O)[O-])c2)c1C`, the inhibition by setting is: (stronger effect = higher value) 83% (active); under setting [1], 25.8%.
Take `Cc1noc(-c2c(C)sc(C)c2S(=O)(=O)NCc2ccccc2)c1C`: under “stronger effect = higher value”, the inhibition is 30.5% (inactive).
With `Cc1ccc(C(=O)N2CCC(Oc3ncccc3C(=O)N3CCCCC3)C2)c(C)c1` (stereo unspecified), the compound was classed as inactive. This compound also came in with an inhibition under setting [1] of 0.6%.
As to `COc1ccc2oc(-c3noc(C(NC(=O)c4ccco4)C(C)C)n3)c(C)c2c1` (stereo unspecified), the inhibition runs as follows: (stronger effect = higher value) 9.9% (inactive); under setting [1], 18.3%.
Turning to `COc1ccc2oc(-c3noc(C(=O)NCCN4CCCCCC4)n3)c(C)c2c1`, the inhibition is, setting by setting: (stronger effect = higher value) 56.6% (active); under setting [1], 11.6%.
Consider `Cc1ccc2oc(-c3noc(C(=O)NCC4CCCO4)n3)c(C)c2c1` (stereo unspecified), for which the compound was classed as inactive. Further, under setting [1], the inhibition was 2%.
`Cc1cccc(-c2nc(Cn3nnc(C(=O)Nc4ccc5c(c4)OCCO5)c3N)c(C)o2)c1`: the inhibition result was “inactive”.
For `CCOc1ccc(CCNC(=O)c2c(C)oc3c2C2=NCCN2C=N3)cc1OCC`, the inhibition (stronger effect = higher value) was 17.8% (inactive).
As for `CCOc1ccc(CCNC(=O)c2ccc3c(c2)nc2n3CCOC2)cc1OCC`, the inhibition by setting is: (stronger effect = higher value) 79.8% (active); under setting [1], 27.2%.
As to `CSc1ccc(CCNC(=O)c2ccc3c(c2)nc2n3CCOC2)cc1`, the inhibition (stronger effect = higher value) is 12.8% (inactive).
As for `Cc1ccc(-c2nc3ccccc3n2Cc2cccc(F)c2)o1`, the inhibition is, setting by setting: (stronger effect = higher value) 16.3% (inactive); under setting [1], 22.1%.
On to `COc1ccc(C2(C(=O)N3CCC(Cc4nc(-c5ccc(F)cc5)no4)CC3)CC2)cc1`, for which the compound was called inactive. This compound also came in with an inhibition under setting [1] of 11.4%.
`C=CCn1c(SCC(=O)N2CCCCC2)nc2scc(-c3ccco3)c2c1=O`: the inhibition by setting is: (stronger effect = higher value) 5.6% (inactive); under setting [1], 6.8%.
As to `CCCCn1nnnc1CN1CCCC1Cn1cncn1` (stereo unspecified), the outcome was inactive. This compound had an inhibition under setting [1] of 2%.
Take `O=C(Nc1ccn(Cc2cccnc2)n1)c1ccc2n[nH]nc2c1`: the inhibition result was “inactive”.
For the compound `O=C(Cc1csc2nc(-c3ccccc3)cn12)Nc1ccc(Cl)cc1`, the inhibition reads like this: (stronger effect = higher value) 67.7% (active); under setting [1], 47.6%.
In the case of `O=C(Cc1csc2nc(-c3ccccc3)cn12)NCCc1cccs1`, the compound was classed as inactive. The compound further gave an inhibition under setting [1] of 0.1%.
In the case of `O=C(Cn1nccc1-c1ccncc1)Nc1ccc(Cl)cc1`, the inhibition entry is “inactive”.
For `Cc1oc(-c2cccs2)nc1Cn1cccn1`, the inhibition result was “inactive”.
With `O=C(Cc1noc(-c2ccoc2)n1)NC1CCCCC1`, the inhibition is, setting by setting: (stronger effect = higher value) 3.1% (inactive); under setting [1], 4.9%.
Take `Cc1ccc(CNC(=O)c2ccc3nn(CC(=O)N(C)c4ccccc4)c(=O)n3c2)cc1`: the inhibition entry is “inactive”.
On the same count and under the same terms, with `O=C(Cn1nc2c3cc(-c4ccccc4)nn3ccn2c1=O)N1CCCc2ccccc21` the entry was “inactive”.
On to `Cc1ccc(C)c(-c2cc3c4nn(CC(=O)N(C)c5ccc(F)cc5)c(=O)n4ccn3n2)c1`, for which the inhibition by setting is: (stronger effect = higher value) 96.3% (active); under setting [1], 79.6%.
As to `O=S(=O)(Cc1ccc(C(F)(F)F)cc1)Cc1noc(C2CC2)n1`, the compound was called inactive. Moreover, the inhibition under setting [1] is 12.6%.
For the compound `CCc1nccn1CC1CCCN1` (stereo unspecified), the compound was classed as inactive. The same compound showed an inhibition under setting [1] of 0.2%.
Regarding `Cc1ccc(N2C(=O)N[C@@H]3C[C@]2(C)Oc2c(O)cc(C(C)(C)C)cc23)cc1C`, the inhibition entry was “inactive”.
Turning to `Cc1c(-c2nc(-c3ccccc3)no2)nnn1-c1cccc(Cl)c1`, the inhibition result was “inactive”.
For `Cc1ccc(C)c(NC(=O)Cc2nc(Cn3cnc([N+](=O)[O-])c3)cs2)c1`, the inhibition runs as follows: (stronger effect = higher value) 59.9% (active); under setting [1], 8.45%.
On to `CN(C)C(=O)Cc1nc(CN2CCc3c(ncn3C)C2)cs1`, for which the compound was called inactive. The same compound came in with an inhibition under setting [1] of 1.4%.
Turning to `Cc1ccc(NC(=O)Cc2nc(-c3ccc4c(c3)CC(=O)N4C)cs2)cc1`, the inhibition was 10% (inactive) (stronger effect = higher value) and 9.8% under setting [1].

As a reminder, the inhibition is the percentage by which the read-out fell short of the control.
